Test results published in PubChem BioAssay.
Activity calls are given as the source filed them.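 Rule for the calls: active = compounds killing one labelled cell type while sparing the other, by normalised counts and ratio limits, not self-fluorescent; inactive = the rest.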

Assay: EMT-state selective cytotoxicity in co-culture – imaging, PC-3E GFP, TEM4-18 mCherry, primary screen (AID 1345086);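 note: cells exposed to compound for 72 h before imaging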;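 for red/green cell ratio (normalised): normalised mesenchymal count divided by normalised epithelial count so high means epithelial killing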
Conditions: PC-3E GFP / TEM4-18 mCherry co-culture, imaging cell counts, at 1 µM; for red/green cell ratio (normalised): actives lie on both sides, counts scaled to control wells, 1 = unselective
[1] = measured here: epithelial PC-3E GFP cell survival
[2] = measured here: mesenchymal TEM4-18 mCherry cell survival

SMILES | red/green cell ratio (normalised) | normalised cell number [1] | normalised cell number [2]
C[C@H](O)CCc1ccc(C(=O)O)nc1 | 0.97 (inactive) | 1.16 | 1.13
COc1c(N2CC[C@@H](CN)C2)c(F)cc2c(=O)c(C(=O)O)cn(CCCN3C(=O)c4ccccc4C3=O)c12 | 1.07 (inactive) | 1.03 | 1.1
C=CCSC[C@@H](N)C(=O)O | 0.86 (inactive) | 1.23 | 1.06
CC1=C2[C@H](C=C3CCC[C@@H](C)[C@]3(C)[C@@H]2O)OC1=O | 0.84 (inactive) | 1.01 | 0.85
CC(CC(=O)N1CCOC1=O)N1C(=S)OC[C@@H]1Cc1ccccc1 (stereo not given in full) | 1.09 (inactive) | 0.88 | 0.95
C=C1OC(=O)C23C(O)C(=O)CC(OC12)C3C (stereo not given) | 0.89 (inactive) | 1.19 | 1.06
CC#C[C@]1(O)CCC2C3CCC4=CC(=O)CCC4=C3[C@@H](c3ccc(N(C)C)cc3)C[C@@]21C (stereo not given in full) | 1 (inactive) | 1.09 | 1.09
CC(=O)O[C@H]1CC[C@@]2(C)C(CC[C@]3(C)C2CC=C2C4CC(C)(C)CC[C@]4(C)CC[C@]23C)C1(C)C (stereo not given in full) | 1.1 (inactive) | 1.04 | 1.15
COC(=O)C1O[C@H](OCc2ccc(OC)cc2)[C@@H](OC(=O)c2ccccc2)[C@@H](OC(=O)c2ccccc2)C1O (stereo not given in full) | 0.84 (inactive) | 1.32 | 1.11
O=C(O)c1c(Cl)nc(Cl)c2ccccc12 | 1.02 (inactive) | 0.97 | 0.99
CC(=O)OC[C@@]1(O)C[C@@]23CCC4c5ccoc5CC[C@]4(C)C2CC[C@@H]1C3 (stereo not given in full) | 0.98 (inactive) | 0.89 | 0.88
CCCc1ccc(C(=O)O)nc1 | 0.84 (inactive) | 1.18 | 0.99
NC(=O)c1cc(F)c(F)cc1NC1CC1 | 1.15 (inactive) | 1.02 | 1.16
O=C1C[C@@H]2[C@H](Br)[C@@H](O)C[C@@H]2O1 | 0.73 (inactive) | 1.24 | 0.91
O=C(O)CCCCCCCC(O)C(O)CCCCCCO (stereo not given) | 1.02 (inactive) | 1.11 | 1.13
O=C1C[C@@H](O)[C@]23Oc4ccc(O)c5c4[C@](Oc4cccc1c42)(O3)C1O[C@@H]1[C@H]5O (stereo not given in full) | 0.97 (inactive) | 1.1 | 1.07
CC(=C\C(=O)O)/C=C(\C)C[C@H](C)CCCC[C@H]1OC(=O)[C@@H]1CO | 1 (inactive) | 0.95 | 0.95
C/C=C/[C@@H]1OC2=C(C(=O)O[C@H]2C)[C@H](O)[C@H]1O | 0.96 (inactive) | 0.76 | 0.73
C[C@@H]1[C@H](O)[C@@H](C)/C=C/C=C/C=C/C=C/C=C/C=C/C=C/[C@H](OC2O[C@H](C)[C@@H](O)[C@H](N)[C@@H]2O)C[C@@H]2O[C@](O)(C[C@@H](O)C[C@@H](O)[C@H](O)CC[C@@H](O)C[C@@H](O)CC(=O)O[C@H]1C)C[C@H](O)[C@H]2C(=O)O (stereo not given in full) | 0.82 (inactive) | 1.26 | 1.03
COc1cc(O)c2c(c1)C(=O)C1=C(C2=O)C(OC)OC1 (stereo not given) | 1.02 (inactive) | 0.9 | 0.92

SMILES | red/green cell ratio (normalised) | normalised cell number [1] | normalised cell number [2]
CC1(C)C(C(=O)O)N2C(=O)C[C@H]2S1(=O)=O (stereo not given in full) | 0.69 (inactive) | 1.22 | 0.84
CC(=O)OCC(=O)[C@@]1(O)CCC2C3C[C@H](C)C4=CC(=O)C=CC4(C)C3[C@@H](O)CC21C (stereo not given in full) | 1.09 (inactive) | 1.16 | 1.27
CC(CC(=O)N1C(=O)OC[C@H]1c1ccccc1)N1CCOC1=S (stereo not given in full) | 0.87 (inactive) | 1.09 | 0.95
COc1ccc2oc(-c3ccccc3)c(OC)c(=O)c2c1 | 0.79 (inactive) | 1.37 | 1.08
C=C1C(=O)OC(C(=O)O)C1(O)CCCCCCCCC (stereo not given) | 0.96 (inactive) | 1.02 | 0.98
Cc1nc(COP(=O)(O)O)cc(CN(CCN(CC(=O)O)Cc2cc(COP(=O)(O)O)nc(C)c2[O-])CC(=O)O)c1[O-].[Mn+2] | 0.88 (inactive) | 1.27 | 1.12
COC(=O)C[C@@H]1C2(C)C(=O)C3CC4(OC3(O)C1(C)C)C1=CC(=O)O[C@@H](c3ccoc3)[C@]1(C)CCC42 (stereo not given in full) | 1.06 (inactive) | 0.91 | 0.96
CC(CCC(=O)O)[C@H]1CCC2C3CC[C@@H]4C[C@H](O)CC[C@]4(C)C3C[C@H](O)[C@@]21C (stereo not given in full) | 1.05 (inactive) | 0.86 | 0.91
CC[C@H](O)c1oc(=O)cc(OC)c1C | 0.96 (inactive) | 1.01 | 0.97
O=C(Nc1ccc(Cl)cc1)Nc1ccc(CO)cc1 | 0.86 (inactive) | 1.29 | 1.11
Oc1ccc2c(c1)OCC1(O)Cc3cc(O)c(O)cc3C21 (stereo not given) | 1.17 (inactive) | 1.12 | 1.31
Nc1nc(=S)c2ncn(C3O[C@H](CO)[C@@H](O)[C@H]3O)c2[nH]1 (stereo not given in full) | 0.83 (inactive) | 1.02 | 0.85
C=C1C[C@]23C[C@@]1(O)CC[C@H]2[C@@]12C=C[C@H](O)[C@](C)(C(=O)O1)[C@H]2[C@@H]3C(=O)O | 1.1 (inactive) | 0.93 | 1.02
NCc1ccccc1CC(=O)NC1C(=O)N2C(C(=O)O)=C(CSc3nnnn3CC(=O)O)CSC12 (stereo not given) | 0.82 (inactive) | 1.19 | 0.98
O=C(O)C1O[C@@H](O)[C@@H](O)[C@@H](O)C1O (stereo not given in full) | 0.93 (inactive) | 1.22 | 1.13
c1ccc(SCC2CCCNC2)cc1 (stereo not given) | 0.86 (inactive) | 1.24 | 1.06
CC(=O)OCC[C@H](C)CCC=C(C)C | 1.13 (inactive) | 1 | 1.13
O=C(Cc1ccncc1)c1ccc(F)cc1 | 1.16 (inactive) | 0.82 | 0.95
C=C/C(C)=C\CC1[C@](C)(O)CC[C@H]2C(C)(C)CCC[C@]12C (stereo not given in full) | 1.09 (inactive) | 1.11 | 1.2
O=C1C=CC2(Oc3cccc4cccc(c34)O2)[C@H]2[C@H]1[C@@H](O)C=C[C@H]2O | 0.98 (inactive) | 1.06 | 1.04

SMILES | red/green cell ratio (normalised) | normalised cell number [1] | normalised cell number [2]
CC(=O)O[C@H]1CC2CCC3C(CC[C@@]4(C)C3C[C@H]([N+]3(C)CCCCC3)[C@@H]4OC(C)=O)[C@@]2(C)C[C@@H]1N1CCCCC1 (stereo not given in full) | 0.86 (inactive) | 1.03 | 0.88
COc1cc([C@@]2(C)[C@@H]3[C@@H](C)CCC[C@@H]3C=C[C@@H]2C)oc(=O)c1C=O | 0.92 (inactive) | 1.06 | 0.98
COc1cc(/C=C/C(=O)/C=C(O)/C=C/c2ccc(O)c(OC)c2)ccc1O | 1.04 (inactive) | 1.02 | 1.06
CC(=O)O[C@H]1C[C@@H](OC(C)=O)C(C)(C)C2C[C@@H](OC(C)=O)[C@]3(C)C(CC[C@@]4(C)[C@H](c5ccoc5)OC(=O)[C@H]5O[C@]543)[C@]21C (stereo not given in full) | 1.1 (inactive) | 0.93 | 1.02
CCC[C@H]1Cc2cc3c(-c4c(O)cc(O)c5c(O)c6c(cc45)C[C@H](CCC)OC6=O)c(O)cc(O)c3c(O)c2C(=O)O1 | 0.9 (inactive) | 0.85 | 0.77
COc1cc(C(O)CO)oc1C=O (stereo not given) | 0.86 (inactive) | 1.08 | 0.93
COc1cc(OC)c2c(c1)OC(c1ccccc1)CC2=O (stereo not given) | 1.1 (inactive) | 0.99 | 1.08
CC(C)[C@@H]1CCC(CO)=C[C@@H]1/C=C(\CO)C(=O)O | 0.88 (inactive) | 1.29 | 1.13
CC(C)CCCC(C)C1CCC2C3=CC[C@H]4C[C@@H](O)CC[C@]4(C)C3CC[C@@]21C (stereo not given in full) | 0.98 (inactive) | 1.1 | 1.08
CC(C)/C(O)=C1/C(=O)O[C@@H](c2ccoc2)[C@]2(C)C(O)[C@@H](O)[C@@]34OC5(C)OC67CC(C)(C(O)[C@]6(O)[C@@H](O)[C@]3(O5)C12)[C@H](CC(=O)O)C74C (stereo not given in full) | 1.06 (inactive) | 1 | 1.06
CC(C)(C)[Si](C)(C)OCC1O[C@H](Sc2ccccc2)[C@H]2NC(=O)O[C@H]2C1O (stereo not given in full) | 1.07 (inactive) | 0.97 | 1.05
COC(=O)C1O[C@H](OCc2ccccc2)[C@@H](OC(C)=O)[C@@H](OC(C)=O)C1OC(C)=O (stereo not given in full) | 0.86 (inactive) | 1.31 | 1.13
O=C(O)[C@@H](S)[C@@H](S)C(=O)O | 1.16 (inactive) | 0.95 | 1.1
CC(=O)N[C@@H]1[C@@H](OC(C)C(=O)O)[C@H](O)[C@@H](CO)O[C@H]1O (stereo not given in full) | 0.95 (inactive) | 1.06 | 1
C=C1OC(=O)c2c(OC)cc(OC)c(C)c2C1C (stereo not given) | 1 (inactive) | 0.98 | 0.98
CN(C(=O)OCc1ccccc1)C1C(O[C@@H]2OC(COS(=O)(=O)O)C(NC(=O)OCc3ccccc3)[C@H](OS(=O)(=O)O)[C@H]2OS(=O)(=O)O)OC2C[C@@H](NC(=O)OCc3ccccc3)[C@@H](OC3C(NC(=O)OCc4ccccc4)C[C@@H](NC(=O)OCc4ccccc4)[C@H](OS(=O)(=O)O)[C@H]3OS(=O)(=O)O)OC2C1OS(=O)(=O)O (stereo not given in full) | 0.95 (inactive) | 1.05 | 1
Cc1ccc(S[C@H]2OC(COS(=O)(=O)c3ccc(C)cc3)C(O)[C@@H]3OC(=O)N[C@H]23)cc1 (stereo not given in full) | 0.86 (inactive) | 1.19 | 1.02
Cc1c(F)c(F)cc2c(=O)n(N)c(=O)n(C3CC3)c12 | 0.9 (inactive) | 0.79 | 0.71
CC(C)=C1CC[C@]2(C)[C@@H](O)CC[C@H]3[C@](C)(Cc4c[nH]c5ccccc45)[C@@H](C)CC[C@]132 | 0.86 (inactive) | 1.09 | 0.94
OCC1O[C@H](O[C@H]2OC(CO)[C@@H](O)[C@@H](O)C2O)C(O)[C@H](O)[C@@H]1O (stereo not given in full) | 1.12 (inactive) | 1.01 | 1.13
